What all share (test): NCI-60 one-dose screen, 48 h (100 = growth as untreated, 0 = no growth, -100 = all killed)
The subject of assay [1] is SR leukemia. As to conditions: 10 µM unless noted.
For assay [2], the system named is RPMI-8226 leukemia. As to conditions: 10 µM unless noted.
In assay [3] the test system is OVCAR-8 ovarian. As to conditions: 10 µM unless noted.
Assay [4] deals with OVCAR-5 ovarian. As to conditions: 10 µM unless noted.
Assay [5] deals with SK-OV-3 ovarian. As to conditions: 10 µM unless noted.
Assay [6] has as its system IGROV1 ovarian. As to conditions: 10 µM unless noted.
Assay [7] relates to OVCAR-3 ovarian. As to conditions: 10 µM unless noted.
The subject of assay [8] is HS 578T breast. As to conditions: 10 µM unless noted.
In assay [9] the test system is NCI/ADR-RES ovarian. As to conditions: 10 µM unless noted.
For assay [10], the system named is T-47D breast. As to conditions: 10 µM unless noted.
In assay [11] the test system is BT-549 breast. As to conditions: 10 µM unless noted.
In assay [12] the test system is MDA-MB-435 melanoma. As to conditions: 10 µM unless noted.
Assay [13] relates to SW-620 colon. As to conditions: 10 µM unless noted.
Assay [14] concerns MCF7 breast. As to conditions: 10 µM unless noted.
The subject of assay [15] is HCT-116 colon. As to conditions: 10 µM unless noted.
Assay [16] relates to HCC-2998 colon. As to conditions: 10 µM unless noted.
In assay [17] the test system is KM12 colon. As to conditions: 10 µM unless noted.
Assay [18] deals with OVCAR-4 ovarian. As to conditions: 10 µM.

The source of these data is PubChem BioAssay (NCI).

Molecules are shown by their SMILES. This is part of a sample that, as a whole, favours compounds with a hit. Of some 83,000 tested, about 20% had one in any assay.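 A percent growth of 40 corresponds to 60% growth inhibition; 0 means no net growth; -100 means all cells died. Active threshold: below 10.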 A number with no mark means an inactive call. Activity calls are given as the source filed them.

As for `CCOC(=O)c1nc2c3ccccc3ccn2c1C(=O)OC`, the growth was 130% in assay [1]; 86.9% in assay [2]; 100% in assay [3]; 89.5% in [4]; 94% in assay [5]; 94.3% in assay [6]. For the same compound, the growth was 106% in assay [7]; 105% in assay [8]; 102% in [9]; 76.4% in assay [10]; 97% in assay [11]; 96.5% in assay [12]. Also, the growth in assay [13] was 100%; in assay [14], 97.6%; in [15] it was 97.5%; in assay [16] it was 91.1%; in assay [17] it was 107%.

As for `CCOC(=O)c1cc(C(=O)c2ccc(OC)c(OC)c2)n2ccc(-c3ccccn3)cc12`, the growth in assay [1] is 75.8%; in assay [2], 72.9%; in assay [3], 37%; in [4], 84%; in assay [5], 6.14% (active); in assay [6] it was 54.7%. For the same compound, the growth is 78.5% in assay [7]; 64.2% in assay [8]; 65.6% in assay [9]; 23.1% in assay [10]; 93.6% in assay [11]; 70.7% in assay [12]. For the same compound, the growth was 58.6% in assay [13]; 73.3% in assay [14]; 99.9% in assay [15]; 90.5% in assay [16]; 77.4% in [17].

As for `COc1cc(/C=C/C(=O)/C=C/c2ccc(-n3ccnc3C)cc2)ccc1O`, the growth in assay [1] is 17.8%; in assay [2], -23.5% (active); in [3] it was 34.9%; in [4], 101%; in assay [5], 86.1%; in assay [6] it was -37.5% (active). In addition, the growth was 23.7% in assay [7]; 68.6% in [8]; 102% in assay [9]; 54.5% in assay [10]; 95.5% in assay [11]; -3.29% (active) in assay [12]. The growth is 2.17% (active) in assay [13], 4.86% (active) in assay [14], 90.6% in assay [15] and -47.3% (active) in assay [16].

As for `CC(C)=CCC[C@](C)(O)[C@H]1CC[C@]2(C)[C@@H]1CC[C@@H]1[C@@]3(C)CC/C(=N/O)C(C)(C)[C@@H]3CC[C@]12C`, the growth in assay [1] was 12.5% [100 µM]; in assay [2], -2.67% [100 µM] (active); in assay [3], -69.7% [100 µM] (active); in assay [4], 2.17% [100 µM] (active); in assay [5], 12.4% [100 µM]; in assay [6], -66.5% [100 µM] (active). The growth was -42.3% [100 µM] (active) in assay [7]; -13% [100 µM] (active) in [8]; -10.9% [100 µM] (active) in [9]; 7.5% [100 µM] (active) in assay [10]; 1.19% [100 µM] (active) in assay [11]; 5.38% [100 µM] (active) in assay [12]. Further, the growth was -48% [100 µM] (active) in [13]; 10% [100 µM] in assay [14]; -9.52% [100 µM] (active) in [15]; 10.9% [100 µM] in [16]; 15.8% [100 µM] in [17].

Consider `CC(=O)OC[C@]12CC[C@@H](C(=O)CBr)[C@@H]1[C@H]1CC[C@@H]3[C@@]4(C)CCCNC(C)(C)[C@@H]4CC[C@@]3(C)[C@]1(C)CC2`, for which the growth in assay [1] was 14.7% [100 µM]; in assay [2], -36.1% [100 µM] (active); in assay [3], -26.1% [100 µM] (active); in assay [4], -74.4% [100 µM] (active); in [5], -86.8% [100 µM] (active); in assay [6], -61.3% [100 µM] (active). For the same compound, the growth in assay [7] is -85.3% [100 µM] (active); in [8] it was -22.7% [100 µM] (active); in [9], -38.8% [100 µM] (active); in [10], -69.9% [100 µM] (active); in assay [11] it was -62% [100 µM] (active); in assay [12], -87.9% [100 µM] (active). For the same compound, the growth in assay [13] was -58% [100 µM] (active); in [14], -54.3% [100 µM] (active); in assay [15], -71.2% [100 µM] (active); in assay [16] it was -83.3% [100 µM] (active); in [17] it was -78.2% [100 µM] (active).

In the case of `CCN(CC)c1ccc2cc(C(Nc3ccc(Cl)cc3)c3nnnn3C(C)(C)C)c(=O)oc2c1` (stereo unspecified), the growth in assay [1] was 101%; in [2], 88.4%; in assay [3], 89.9%; in assay [4], 90.2%; in assay [5], 105%; in assay [6], 93.6%. Also, the growth in assay [7] was 94.4%; in [8] it was 89.4%; in assay [9] it was 97.7%; in [10] it was 71.7%; in assay [11], 103%; in assay [12], 87.8%. For the same compound, the growth in assay [13] is 100%; in assay [14] it was 74.2%; in assay [15], 92%; in assay [16] it was 105%; in assay [17] it was 88.7%.

As for `C=CCc1nc2ccccc2s1`, the growth in assay [1] is 98.9%; in [2], 92.4%; in assay [3], 98%; in assay [4] it was 101%; in [5] it was 110%; in assay [6], 74.6%. Further, the growth is 114% in assay [7]; 102% in assay [8]; 111% in assay [9]; 75.5% in assay [10]; 101% in [11]; 116% in [12]. In addition, the growth was 98.9% in [13]; 40.6% in assay [14]; 104% in [15]; 114% in assay [16]; 107% in assay [17].

Turning to `CC1=CCc2ccccc21`, the growth in assay [1] was 98.6%; in assay [2] it was 95%; in [3], 101%; in assay [4], 102%; in [5] it was 101%; in [6] it was 88.5%. Besides, the growth in assay [7] was 106%; in assay [8], 98.3%; in assay [9], 98.1%; in assay [10], 96.8%; in [11] it was 93.5%; in assay [12], 106%. Also, the growth in assay [13] was 95.6%; in [14], 90.5%; in assay [15], 101%; in [16], 108%; in assay [17], 103%.

Take `O=C(Nc1ccc(C(=O)/C=C/c2ccc(N3CCOCC3)cc2)cc1)Nc1ccc([N+](=O)[O-])cc1`: the growth in assay [1] is 94.1%; in assay [2], 77%; in [3], 92.4%; in [4], 94.4%; in assay [5], 90.5%; in [6], 72.5%. Moreover, the growth is 93.9% in assay [7]; 111% in [8]; 98.5% in assay [9]; 72.8% in [10]; 108% in assay [11]; 96% in assay [12]. For the same compound, the growth is 99.7% in assay [13]; 76.3% in [14]; 97.3% in assay [15]; 109% in assay [16]; 89.4% in [17].

As to `O=C(Nc1ccc(Oc2ccc(F)cc2)c(Cl)c1)c1cccnn1`, the growth was 97.6% in [1]; 62.6% in assay [2]; 71.3% in assay [3]; 84% in assay [4]; 88.8% in assay [5]; 97.6% in assay [6]. Besides, the growth is 73.6% in assay [7]; 95.6% in assay [8]; 69.4% in [9]; 37.6% in assay [10]; 103% in [11]; 67.2% in assay [12]. Besides, the growth in assay [13] is 94.1%; in assay [14], 65.3%; in assay [15], 96.8%; in assay [16] it was 89.1%; in assay [17] it was 79.2%.

With `C#C[C@]1(O)CC[C@H]2[C@@H]3CC=C4c5nc(Nc6ccccc6[N+](=O)[O-])sc5CC[C@]4(C)[C@H]3CC[C@@]21C`, the growth in [1] is 30.2%; in assay [2], 1.11% (active); in assay [3], 85.7%; in assay [4], 70.4%; in assay [18], 84.9%; in [7] it was 65.8%. Besides, the growth is 21.4% in assay [8]; 75.8% in assay [9]; 41.3% in assay [10]; 34% in assay [11]; 66.1% in [12]; 76% in assay [13]. The growth in assay [14] was 56.9%; in assay [15], 45.7%; in assay [16] it was 61.1%; in assay [17], 54.1%.

As for `CC1(C)NCCC[C@]2(C)[C@H]3C=CC4=C5C[C@](C)(CO)CC[C@]5(C)CC[C@@]4(C)[C@]3(C)CC[C@@H]12`, the growth in [1] was -5.08% [100 µM] (active); in assay [2], -43.8% [100 µM] (active); in assay [3], -57.8% [100 µM] (active); in assay [4], -98.7% [100 µM] (active); in assay [5], -80.1% [100 µM] (active); in [6], -84.5% [100 µM] (active). Also, the growth in assay [7] is -78.8% [100 µM] (active); in [8], -46.8% [100 µM] (active); in [9] it was -86.4% [100 µM] (active); in assay [10], -63.9% [100 µM] (active); in [11] it was -87.9% [100 µM] (active); in assay [12] it was -95.6% [100 µM] (active). Also, the growth is -80.7% [100 µM] (active) in assay [13]; -70.7% [100 µM] (active) in [14]; -77.4% [100 µM] (active) in [15]; -78.8% [100 µM] (active) in [16]; -85.5% [100 µM] (active) in assay [17].

Turning to `CC(C)c1ccc(/C=N/N=C(N)N)cc1`, the growth in assay [1] is 21.6%; in assay [2], 17.1%; in assay [3], 89.8%; in assay [4] it was 89.5%; in assay [5] it was 85.5%; in [6], 89.5%. In addition, the growth is 72.6% in assay [7]; 97.8% in assay [8]; 79.4% in assay [9]; 91% in assay [10]; 86.3% in [11]; -28.7% (active) in [12]. Also, the growth in assay [13] is 36.2%; in assay [14] it was 8.1% (active); in [15], 84.3%; in assay [16], 50.9%; in assay [17] it was 27.7%.

In the case of `Cc1cnc([C@]23CC[C@@H](C)[C@H](C)[C@H]2C2=CC[C@@H]4[C@@]5(C)Cc6c([nH]c7ccccc67)C(C)(C)[C@@H]5CC[C@@]4(C)[C@]2(C)CC3)o1`, the growth in assay [1] is 121% [100 µM]; in assay [2] it was 26.6% [100 µM]; in [3], 39.3% [100 µM]; in assay [4], 59.7% [100 µM]; in [5], 73.9% [100 µM]; in assay [6], 25.9% [100 µM]. The growth in [7] is 83.8% [100 µM]; in [8], 70.2% [100 µM]; in assay [9] it was 68.3% [100 µM]; in [10], 58% [100 µM]; in assay [11], 46.5% [100 µM]; in assay [12] it was -16.7% [100 µM] (active). The growth in assay [13] is 20.6% [100 µM]; in assay [14], 46.8% [100 µM]; in [15] it was 17.3% [100 µM]; in [16], 50% [100 µM]; in assay [17], 24.7% [100 µM].
